# Measured values published in a collection of fitness landscapes (doi:10.1126/science.1257360).
# Whole data set: some 140,000 sequences, median “enrichment ratio after two sorts for PhoP signalling” near 0, cut for the highest 2% near 11. The sample holds the highest values, similar sequences and a random draw of the others, so the mix is not that of the screen.
# B1: PhoQ; a variant is named by its letters at X, in order, P23837 (parent)
# chain: MKKLLRLFFPLSLRVRFLLATAAVVLVLSLAYGMVALIGYSVSFDKTTFRLLRGESNLFYTLAKWENNKLHVELPENIDKQSPTMTLIYDENGQLLWAQRDVPWLMKMIQPDWLKSNGFHEIEADVNDTSLLLSGDHSIQQQLQEVREDDDDAEMTHSVAVNVYPATSRMPKLTIVVVDTIPVELKSSYMVWSWFIYVLSANLLLVIPLLWVAAWWSLRPIEALAKEVRELEEHNRELLNPATTRELTSLVRNLNRLLKSERERYDKYRTTLTDLTHSLKTPLXXLQXXLRSLRSEKMSVSDAEPVMLEQISRISQQIGYYLHRASMRGGTLLSRELHPVAPLLDNLTSALNKVYQRKGVNISLDISPEISFVGEQNDFVEVMGNVLDNACKYCLEFVEISARQTDEHLYIVVEDDGPGIPLSKREVIFDRGQRVDTLRPGQGVGLAVAREITEQYEGKIVAGESMLGGARMEVIFGRQHSAPKDE
# Variants of: B1
# Experiment: enrichment ratio after two sorts for PhoP signalling (ratio (wild type AVST 3.29)); higher = more functional
# Conditions: with PhoP (E. coli)
row,Variant,enrichment ratio
1,DFCK,≤ 0.25
2,IFAG,≤ 0.25
3,ECNL,≤ 0.25
4,KFQG,≤ 0.25
5,GWTL,≤ 0.25
6,DYTL,≤ 0.25
7,YESY,≤ 0.25
8,RHIC,0.278
9,ATKV,≤ 0.25
10,IHFF,≤ 0.25
11,YYCV,≤ 0.25
12,TMCI,12.4
13,DMCT,≤ 0.25
14,TMCT,19.5
15,TMCK,3.91
16,NMCT,≤ 0.25
17,TMCA,8.5
18,YSWE,≤ 0.25
19,AFNE,≤ 0.25
20,WHNP,≤ 0.25
21,SEAG,12.1
22,SPAG,≤ 0.25
23,SQAG,25.9
24,SAVG,0.763
25,DPAG,≤ 0.25
26,SFAG,0.768

row,Variant,enrichment ratio
1,SAAG,14.1
2,STAG,9.55
3,KYAG,≤ 0.25
4,RRVI,≤ 0.25
5,FDPS,≤ 0.25
6,DHTW,≤ 0.25
7,SDIG,≤ 0.25
8,SYHG,≤ 0.25
9,SYMG,12.5
10,DPMG,≤ 0.25
11,STMG,9.85
12,KYIG,≤ 0.25
13,SYEG,≤ 0.25
14,SQMG,20.8
15,SYIG,11.3
16,WYLE,≤ 0.25
17,LKTQ,≤ 0.25
18,HHMC,≤ 0.25
19,FFEW,≤ 0.25
20,SADI,≤ 0.25
21,SNGG,7.77
22,TNLA,8.08
23,RGND,≤ 0.25
24,NGNG,≤ 0.25
25,IQNG,≤ 0.25
26,NQNG,≤ 0.25

row,Variant,enrichment ratio
1,PGNG,≤ 0.25
2,AQNG,28.2
3,TGNG,23.3
4,VKSA,≤ 0.25
5,NIRT,≤ 0.25
6,AVYH,0.253
7,INLE,≤ 0.25
8,FVTL,1.5
9,KYTL,≤ 0.25
10,SSTL,14
11,GVTL,8.09
12,CTTL,≤ 0.25
13,DITL,≤ 0.25
14,TTTL,13.4
15,SRTL,0.897
16,LTTL,≤ 0.25
17,SFTL,1.44
18,SITL,18.5
19,GMTL,15.2
20,MWFH,≤ 0.25
21,PGWI,≤ 0.25
22,ESFA,≤ 0.25
23,HNYP,≤ 0.25
24,MKHE,≤ 0.25
25,GLGE,≤ 0.25
26,GQQP,≤ 0.25

row,Variant,enrichment ratio
1,FLMS,≤ 0.25
2,ANVH,≤ 0.25
3,GTTL,11.7
4,FQTL,1.49
5,SQTL,12.3
6,TNTL,14
7,GNTL,6.85
8,WNTL,≤ 0.25
9,MNTL,3.28
10,TWTL,≤ 0.25
11,FTTL,3.67
12,SNTL,14.6
13,IQTL,≤ 0.25
14,QCRR,≤ 0.25
15,NVGP,≤ 0.25
16,SGTL,7.51
17,WPCQ,≤ 0.25
18,HKKN,≤ 0.25
19,PVRE,≤ 0.25
20,NYRG,≤ 0.25
21,KCTL,≤ 0.25
22,SVWL,≤ 0.25
23,WLTL,0.379
24,KFTL,≤ 0.25
25,VCTL,6.03
26,PLTL,≤ 0.25

row,Variant,enrichment ratio
1,SCTL,14.2
2,SVTL,12.2
3,TCTL,20.7
4,SLTL,15.2
5,FCTL,≤ 0.25
6,EAPT,≤ 0.25
7,TVGM,10.4
8,MWTK,≤ 0.25
9,AEKL,≤ 0.25
10,ARYC,≤ 0.25
11,ESWQ,≤ 0.25
12,HSSR,≤ 0.25
13,LRFQ,≤ 0.25
14,STTL,16.6
15,QETL,≤ 0.25
16,VLTL,3.19
17,FLTL,0.273
18,TLTL,14.1
19,SETL,14.8
20,NETL,≤ 0.25
21,ITTL,0.464
22,YTTL,3.18
23,MHRQ,≤ 0.25
24,GSPC,≤ 0.25
25,QHLF,≤ 0.25
26,RLFC,≤ 0.25

row,Variant,enrichment ratio
1,NYDD,≤ 0.25
2,RDCN,≤ 0.25
3,EACS,≤ 0.25
4,MLAN,≤ 0.25
5,MLYD,≤ 0.25
6,NCYQ,≤ 0.25
7,MEYQ,≤ 0.25
8,MCYQ,17.2
9,MLYQ,18.8
10,KCYQ,≤ 0.25
11,MADQ,≤ 0.25
12,VHFE,≤ 0.25
13,ESLL,0.525
14,ELNQ,≤ 0.25
15,MNML,24.9
16,TNML,1.41
17,YNSK,≤ 0.25
18,LNML,2.48
19,YNNL,≤ 0.25
20,GNML,12.2
21,GGML,15.7
22,GIML,8.24
23,YNML,13.9
24,GQML,7.95
